According to the supplement of paper PMC10849652:
Of roughly 7,900 targets only a part is listed; those with a hit were picked by preference. About 0.6% of all pairs of compound and target were hits.

Assays:
Assay in all cases: log2 fold change, soluble protein after heating vs DMSO (PISA); higher = thermal stabilisation; K562 cells, 10 uM, 30 min; active = over 0.2 and 3.5 SD of the protein, either way, in both replicates (recomputed)
[1] = compound: COC1=CC=C(C=C1)CN2C=CC3=C2C=C(C=C3)C(=O)NO
Method in brief: (§1)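 K562 cells (2×10^6 cells/mL) were treated with 10 μM compound for 30 min, and aliquots were heated for 3 min over 48°C-58°C. Pooled aliquots were extracted in PBS with 0.5% NP-40 at 4°C, and the supernatant after 21,000xg for 90 min was measured by TMTpro 16plex LC-MS/MS with channel sums equalised. Reported thermal stability, relative to control samples and from duplicates, is a log2 fold change.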

[2] = compound: CON(C)C(=O)N1N=C(c2cc(F)ccc2F)S[C@@]1(CCCN)c1ccccc1 [filanesib]
Method in brief: as §1

[3] = compound: CO[C@H]1C[C@@H]2CC[C@@H](C)[C@@](O)(O2)C(=O)C(=O)N2CCCC[C@H]2C(=O)O[C@H]([C@H](C)C[C@@H]2CC[C@H](n3cnnn3)[C@H](OC)C2)CC(=O)[C@H](C)/C=C(\C)[C@@H](O)[C@@H](OC)C(=O)[C@H](C)C[C@H](C)/C=C/C=C/C=C/1C [zotarolimus]
Method in brief: as §1

[4] = compound: COc1cc(C(=O)O)ccc1NC(=O)[C@@H]1N[C@@H](CC(C)(C)C)[C@](C#N)(c2ccc(Cl)cc2F)[C@H]1c1cccc(Cl)c1F [idasanutlin]
Method in brief: as §1

[5] = compound: COc1cc(Nc2ncc3c(n2)-c2ccc(Cl)cc2C(c2c(F)cccc2OC)=NC3)ccc1C(=O)O [alisertib]
Method in brief: as §1

[6] = compound: COc1cc2nc(-c3cc(F)ccc3O)nc(N[C@@H]3CNC[C@H]3C(C)(C)O)c2cc1OC
Method in brief: as §1

[7] = compound: COc1cc2ncnc(Nc3ccc(F)c(Cl)c3)c2cc1OCCCN1CCOCC1 [gefitinib]
Method in brief: as §1

[8] = compound: COc1cccc2cc(-c3nc([C@H]4CC[C@H](C(=O)O)CC4)n4ncnc(N)c34)[nH]c12
Method in brief: as §1

[9] = compound: CS(=O)(=O)CCNCc1ccc(-c2ccc3ncnc(Nc4ccc(OCc5cccc(F)c5)c(Cl)c4)c3c2)o1 [lapatinib]
Method in brief: as §1

[10] = compound: CS(=O)(=O)N1CCN(Cc2cc3nc(-c4cccc5[nH]ncc45)nc(N4CCOCC4)c3s2)CC1 [pictilisib]
Method in brief: as §1

Measured: log2 fold change

CLINT1 isoform 3 (UniProt Q14677)
inactive: [1] -0.159 | [2] 0.155 | [3] -0.031 | [4] 0 | [5] -0.105 | [6] 0.074 | [7] 0.148 | [8] -0.041 | [9] 0.014

CETN2 (UniProt P41208)
Sequence of UniProt P41208 (P41208 whole entry, looked up): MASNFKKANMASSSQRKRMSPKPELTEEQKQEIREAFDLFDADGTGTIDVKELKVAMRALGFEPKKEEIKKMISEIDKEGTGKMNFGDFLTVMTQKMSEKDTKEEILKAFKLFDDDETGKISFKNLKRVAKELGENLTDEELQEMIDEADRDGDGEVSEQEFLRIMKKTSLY
inactive: [1] -0.114 | [2] 0.225 | [3] -0.067 | [4] 0.042 | [5] -0.112 | [6] 0.141 | [7] 0.019 | [8] 0.028 | [9] -0.207 | [10] 0.028

CLCN3 (UniProt P51790)
inactive: [1] -0.158 | [2] -0.12 | [3] -0.099 | [4] -0.095 | [5] -0.016 | [6] 0.031 | [7] 0.045 | [8] 0.058 | [9] -0.06

CLPX (UniProt O76031)
Sequence of UniProt O76031 (O76031 whole entry, looked up): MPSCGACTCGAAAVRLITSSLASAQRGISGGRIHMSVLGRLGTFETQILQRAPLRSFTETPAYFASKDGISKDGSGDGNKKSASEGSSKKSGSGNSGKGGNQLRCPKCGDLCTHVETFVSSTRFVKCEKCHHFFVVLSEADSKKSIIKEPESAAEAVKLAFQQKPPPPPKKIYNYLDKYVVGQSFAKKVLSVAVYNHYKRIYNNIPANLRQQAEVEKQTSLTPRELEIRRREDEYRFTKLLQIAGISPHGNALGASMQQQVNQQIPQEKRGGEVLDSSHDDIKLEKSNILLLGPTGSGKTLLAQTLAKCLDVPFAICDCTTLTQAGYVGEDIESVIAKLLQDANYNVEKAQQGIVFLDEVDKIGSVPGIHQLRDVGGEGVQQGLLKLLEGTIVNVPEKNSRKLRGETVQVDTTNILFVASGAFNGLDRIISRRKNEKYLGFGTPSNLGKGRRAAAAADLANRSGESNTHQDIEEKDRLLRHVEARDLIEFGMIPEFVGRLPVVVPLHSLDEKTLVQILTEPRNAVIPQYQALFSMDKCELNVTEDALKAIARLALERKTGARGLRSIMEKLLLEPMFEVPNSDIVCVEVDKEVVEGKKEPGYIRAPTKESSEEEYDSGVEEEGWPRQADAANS
inactive: [1] 0.077 | [2] -0.07 | [3] -0.052 | [4] -0.007 | [5] -0.026 | [6] -0.017 | [7] 0.019 | [8] 0.021 | [9] 0.014

CDC42BPB (UniProt Q9Y5S2)
inactive: [1] -0.062 | [2] 0.147 | [3] 0.089 | [4] 0.062 | [5] -0.1 | [6] -0.371 | [7] -0.07 | [8] 0.071 | [9] -0.009 | [10] 0.025

C9orf72 (UniProt Q96LT7)
inactive: [1] -0.06 | [2] -0.054 | [3] -0.115 | [4] -0.026 | [5] 0.062 | [6] -0.013 | [7] -0.034 | [8] -0.062 | [9] 0.062 | [10] -0.015

CLASP2 isoform 3 (UniProt O75122)
inactive: [1] 0.021 | [2] 0.068 | [3] 0.033 | [4] -0.024 | [5] -0.021 | [6] 0.055 | [7] -0.002 | [8] 0.003 | [9] -0.009

CBX1 (UniProt P83916)
active: [1] 0.41
inactive: [2] -0.016 | [3] 0.008 | [4] 0.038 | [5] -0.059 | [6] -0.086 | [7] 0.021 | [8] 0.003 | [9] 0.037 | [10] -0.046

CLCN3 isoform 2 (UniProt P51790)
inactive: [1] 0.057 | [2] -0.151 | [3] -0.031 | [4] -0.008 | [5] 0.03 | [6] -0.064 | [7] -0.015 | [8] 0.04 | [9] 0.008

CDC42BPA isoform 6 (UniProt Q5VT25)
inactive: [1] -0.005 | [2] 0.009 | [3] 0.081 | [4] 0.004 | [5] -0.04 | [7] -0.096 | [8] -0.027 | [9] 0.106 | [10] 0.118
active: [6] -1.1

CRLF3 (UniProt Q8IUI8)
inactive: [1] -0.006 | [2] -0.049 | [3] 0.016 | [4] 0.039 | [5] 0.005 | [6] -0.05 | [7] 0.018 | [8] 0.014 | [9] 0.035 | [10] 0.051

CDC123 (UniProt O75794)
inactive: [1] 0.005 | [2] -0.043 | [3] -0.016 | [4] 0.032 | [5] -0.048 | [6] 0.024 | [7] -0.057 | [8] 0.001 | [9] 0.017 | [10] -0.027

CA8 (UniProt P35219)
Sequence of UniProt P35219 (P35219 whole entry, looked up): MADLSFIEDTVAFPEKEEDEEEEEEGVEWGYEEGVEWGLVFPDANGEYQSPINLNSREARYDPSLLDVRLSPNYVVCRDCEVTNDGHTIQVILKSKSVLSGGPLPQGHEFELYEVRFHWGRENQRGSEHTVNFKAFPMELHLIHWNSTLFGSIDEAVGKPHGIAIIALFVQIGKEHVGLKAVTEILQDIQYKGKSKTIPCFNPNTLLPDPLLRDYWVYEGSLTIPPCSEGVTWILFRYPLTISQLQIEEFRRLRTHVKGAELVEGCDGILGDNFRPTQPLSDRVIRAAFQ
inactive: [1] 0.046 | [2] -0.055 | [3] 0.09 | [4] -0.073 | [5] -0.112 | [6] -0.086 | [7] 0.023 | [8] 0.032 | [9] 0.008 | [10] 0.173

CDK16 isoform 2 (UniProt Q00536)
inactive: [1] 0.029 | [2] 0.021 | [3] -0.028 | [4] -0.036 | [5] 0.02 | [6] 0.252 | [7] -0.086 | [8] 0.037 | [9] 0.002

CD81 (UniProt P60033)
Sequence of UniProt P60033 (P60033 whole entry, looked up): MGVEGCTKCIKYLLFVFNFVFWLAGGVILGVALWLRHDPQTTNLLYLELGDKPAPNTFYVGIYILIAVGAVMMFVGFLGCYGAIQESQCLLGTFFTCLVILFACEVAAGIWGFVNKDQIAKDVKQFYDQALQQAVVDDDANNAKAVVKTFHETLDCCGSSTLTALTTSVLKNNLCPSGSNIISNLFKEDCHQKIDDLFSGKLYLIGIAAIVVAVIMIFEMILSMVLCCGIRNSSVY
inactive: [1] -0.051 | [2] 0.049 | [3] 0.003 | [4] -0.014 | [5] -0.007 | [6] 0.008 | [7] 0.043 | [8] 0.052 | [9] -0.032 | [10] 0.138

CLUH (UniProt O75153)
inactive: [1] -0.026 | [2] 0.07 | [3] 0.028 | [4] -0.074 | [5] -0.072 | [6] -0.022 | [7] -0.001 | [8] -0.152 | [9] 0.006

CHST10 (UniProt O43529)
inactive: [1] -0.11 | [2] 0.021 | [3] 0.088 | [4] 0.062 | [5] -0.014 | [6] -0.073 | [7] -0.071 | [8] 0.088 | [9] 0.058 | [10] 0.027

CDK4 (UniProt P11802)
inactive: [1] -0.111 | [2] 0.09 | [3] -0.071 | [4] 0.061 | [5] 0.062 | [6] -0.049 | [7] 0.017 | [8] -0.057 | [9] -0.031

CLTB (UniProt P09497)
active: [1] 0.263
inactive: [2] -0.053 | [3] -0.006 | [4] -0.02 | [5] -0.106 | [6] 0 | [7] 0.017 | [8] 0.028 | [9] -0.014

CEPT1 (UniProt Q9Y6K0)
Sequence of UniProt Q9Y6K0 (Q9Y6K0 whole entry, looked up): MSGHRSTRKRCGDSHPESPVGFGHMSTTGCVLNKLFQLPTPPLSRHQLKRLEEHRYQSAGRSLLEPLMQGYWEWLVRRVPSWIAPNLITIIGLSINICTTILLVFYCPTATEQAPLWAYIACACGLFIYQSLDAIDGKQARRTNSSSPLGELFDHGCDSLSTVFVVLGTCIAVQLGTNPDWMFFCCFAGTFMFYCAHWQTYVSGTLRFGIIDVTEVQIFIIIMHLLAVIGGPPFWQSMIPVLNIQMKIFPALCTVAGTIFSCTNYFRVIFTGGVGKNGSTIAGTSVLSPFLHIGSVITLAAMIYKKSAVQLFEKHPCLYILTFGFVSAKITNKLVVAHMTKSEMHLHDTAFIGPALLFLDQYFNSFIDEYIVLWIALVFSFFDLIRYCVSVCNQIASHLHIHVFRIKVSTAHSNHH
inactive: [1] 0.029 | [2] -0.277 | [3] -0.095 | [4] -0.142 | [5] 0.009 | [6] 0.022 | [7] -0.025 | [8] 0.036 | [9] 0.095 | [10] 0.011

CLUH, A0A494C0R8
inactive: [1] 0.131 | [2] 0.168 | [3] -0.065 | [4] 0.027 | [5] 0.007 | [6] -0.024 | [7] 0.078 | [8] -0.227 | [9] -0.011

CHD3 isoform 3 (UniProt Q12873)
Sequence of UniProt Q12873 (Q12873 whole entry, looked up): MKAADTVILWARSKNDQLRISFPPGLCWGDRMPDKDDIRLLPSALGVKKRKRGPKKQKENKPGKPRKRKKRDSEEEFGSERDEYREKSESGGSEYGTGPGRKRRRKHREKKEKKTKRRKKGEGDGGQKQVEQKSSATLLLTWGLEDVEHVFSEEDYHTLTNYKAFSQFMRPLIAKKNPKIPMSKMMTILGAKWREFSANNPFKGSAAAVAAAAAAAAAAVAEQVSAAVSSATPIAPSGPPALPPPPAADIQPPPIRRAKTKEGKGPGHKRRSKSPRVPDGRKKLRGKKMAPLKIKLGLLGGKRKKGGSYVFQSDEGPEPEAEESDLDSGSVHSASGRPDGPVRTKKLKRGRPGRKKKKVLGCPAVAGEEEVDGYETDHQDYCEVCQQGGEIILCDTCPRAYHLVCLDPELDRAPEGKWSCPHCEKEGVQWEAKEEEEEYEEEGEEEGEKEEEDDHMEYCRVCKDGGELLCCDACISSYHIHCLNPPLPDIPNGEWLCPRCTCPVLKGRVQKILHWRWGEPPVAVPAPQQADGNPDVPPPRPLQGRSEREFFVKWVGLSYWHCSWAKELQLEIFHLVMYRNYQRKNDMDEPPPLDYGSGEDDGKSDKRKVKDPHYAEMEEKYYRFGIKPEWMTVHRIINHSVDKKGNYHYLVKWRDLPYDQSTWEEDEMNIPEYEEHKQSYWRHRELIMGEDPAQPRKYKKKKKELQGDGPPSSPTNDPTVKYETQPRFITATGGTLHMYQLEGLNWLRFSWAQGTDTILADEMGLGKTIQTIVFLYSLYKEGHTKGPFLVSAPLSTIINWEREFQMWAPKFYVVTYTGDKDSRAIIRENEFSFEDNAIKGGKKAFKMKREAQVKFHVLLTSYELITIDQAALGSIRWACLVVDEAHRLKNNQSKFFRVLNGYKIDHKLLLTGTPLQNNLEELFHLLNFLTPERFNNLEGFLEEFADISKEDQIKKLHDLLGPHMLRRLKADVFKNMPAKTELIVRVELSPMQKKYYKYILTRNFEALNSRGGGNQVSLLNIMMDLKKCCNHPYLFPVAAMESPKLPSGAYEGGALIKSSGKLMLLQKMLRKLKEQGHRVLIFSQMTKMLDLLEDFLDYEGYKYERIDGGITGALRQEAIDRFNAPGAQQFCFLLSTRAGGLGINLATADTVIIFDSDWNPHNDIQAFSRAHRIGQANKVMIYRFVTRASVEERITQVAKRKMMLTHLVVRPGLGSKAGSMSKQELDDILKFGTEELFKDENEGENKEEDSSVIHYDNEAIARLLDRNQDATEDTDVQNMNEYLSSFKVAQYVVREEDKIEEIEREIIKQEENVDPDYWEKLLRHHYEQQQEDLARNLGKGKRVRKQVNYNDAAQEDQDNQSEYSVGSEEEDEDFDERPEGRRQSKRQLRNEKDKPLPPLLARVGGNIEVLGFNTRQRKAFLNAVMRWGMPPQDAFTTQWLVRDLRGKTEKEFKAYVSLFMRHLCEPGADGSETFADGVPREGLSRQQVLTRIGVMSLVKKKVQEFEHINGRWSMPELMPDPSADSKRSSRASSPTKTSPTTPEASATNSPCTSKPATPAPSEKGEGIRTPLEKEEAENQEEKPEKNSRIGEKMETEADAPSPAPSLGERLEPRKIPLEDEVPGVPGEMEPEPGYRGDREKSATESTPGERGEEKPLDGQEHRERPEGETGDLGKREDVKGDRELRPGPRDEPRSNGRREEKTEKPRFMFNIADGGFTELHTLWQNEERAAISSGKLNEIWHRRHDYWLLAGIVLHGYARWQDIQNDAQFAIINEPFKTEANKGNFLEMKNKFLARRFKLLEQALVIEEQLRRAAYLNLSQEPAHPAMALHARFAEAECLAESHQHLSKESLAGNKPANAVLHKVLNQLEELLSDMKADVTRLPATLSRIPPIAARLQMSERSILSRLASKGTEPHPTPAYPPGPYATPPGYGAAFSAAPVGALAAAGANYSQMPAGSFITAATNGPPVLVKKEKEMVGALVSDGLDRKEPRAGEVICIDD
inactive: [1] -0.137 | [2] 0.082 | [3] 0.174 | [4] 0.097 | [5] -0.001 | [6] -0.207 | [7] 0 | [8] -0.051 | [9] -0.016 | [10] -0.024

CLCN7 (UniProt P51798)
Sequence of UniProt P51798 (P51798 whole entry, looked up): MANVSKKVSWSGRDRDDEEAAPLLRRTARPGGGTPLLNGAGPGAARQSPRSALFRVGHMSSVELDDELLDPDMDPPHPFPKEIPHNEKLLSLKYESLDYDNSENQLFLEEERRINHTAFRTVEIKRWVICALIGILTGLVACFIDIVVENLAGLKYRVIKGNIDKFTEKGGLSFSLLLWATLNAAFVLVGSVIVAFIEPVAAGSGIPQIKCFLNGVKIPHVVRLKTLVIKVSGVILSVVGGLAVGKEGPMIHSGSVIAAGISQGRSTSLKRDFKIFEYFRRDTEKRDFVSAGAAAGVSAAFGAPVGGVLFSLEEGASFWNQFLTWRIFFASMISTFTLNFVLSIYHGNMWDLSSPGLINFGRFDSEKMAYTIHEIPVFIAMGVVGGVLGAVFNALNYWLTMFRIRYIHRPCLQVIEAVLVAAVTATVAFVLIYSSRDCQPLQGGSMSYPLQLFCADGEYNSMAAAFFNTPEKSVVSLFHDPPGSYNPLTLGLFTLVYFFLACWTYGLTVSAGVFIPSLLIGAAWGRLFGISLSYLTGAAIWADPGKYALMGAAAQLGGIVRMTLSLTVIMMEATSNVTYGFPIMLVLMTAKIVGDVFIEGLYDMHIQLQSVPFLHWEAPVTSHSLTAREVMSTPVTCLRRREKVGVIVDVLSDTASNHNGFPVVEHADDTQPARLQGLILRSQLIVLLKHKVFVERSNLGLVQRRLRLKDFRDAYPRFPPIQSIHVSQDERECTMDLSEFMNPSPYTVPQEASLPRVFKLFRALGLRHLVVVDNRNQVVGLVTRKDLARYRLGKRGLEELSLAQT
inactive: [1] 0.112 | [3] 0.008 | [4] -0.006 | [5] -0.084 | [6] -0.077 | [7] -0.144 | [8] 0.023 | [9] -0.011
active: [2] -0.294

CHKA (UniProt P35790)
inactive: [1] -0.021 | [2] 0.02 | [3] -0.148 | [4] -0.009 | [5] -0.032 | [6] 0.065 | [7] -0.016 | [8] 0.004 | [9] -0.013 | [10] 0.041

CLPP (UniProt Q16740)
Sequence of UniProt Q16740 (Q16740 whole entry, looked up): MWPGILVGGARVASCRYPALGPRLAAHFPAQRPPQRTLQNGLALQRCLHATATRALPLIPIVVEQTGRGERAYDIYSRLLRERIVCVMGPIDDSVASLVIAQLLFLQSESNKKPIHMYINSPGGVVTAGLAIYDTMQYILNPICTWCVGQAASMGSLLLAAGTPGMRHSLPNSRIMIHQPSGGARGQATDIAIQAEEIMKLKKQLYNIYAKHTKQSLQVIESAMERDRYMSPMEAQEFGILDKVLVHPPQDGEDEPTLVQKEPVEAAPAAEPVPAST
inactive: [1] -0.03 | [2] -0.017 | [3] 0 | [4] -0.038 | [5] -0.091 | [6] 0.011 | [7] 0.01 | [8] 0.021 | [9] -0.034

CHCHD2 (UniProt Q9Y6H1)
inactive: [1] 0.101 | [2] 0.026 | [3] -0.024 | [5] 0.053 | [6] -0.002 | [7] -0.028 | [8] -0.155 | [9] -0.024 | [10] 0.031
active: [4] -0.457

C22orf39 (UniProt Q6P5X5)
inactive: [1] 0.02 | [2] -0.043 | [3] -0.014 | [4] 0.119 | [5] -0.025 | [6] -0.344 | [7] 0.058 | [8] -0.006 | [9] 0.077

COX20 isoform 2 (UniProt Q5RI15)
Sequence of UniProt Q5RI15 (Q5RI15 whole entry, looked up): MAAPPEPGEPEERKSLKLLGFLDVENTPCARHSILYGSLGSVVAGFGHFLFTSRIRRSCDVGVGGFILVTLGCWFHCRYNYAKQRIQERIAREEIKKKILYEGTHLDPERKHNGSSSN
inactive: [1] -0.029 | [2] -0.011 | [3] -0.029 | [4] -0.039 | [5] -0.025 | [6] 0.06 | [7] -0.01 | [8] 0.012 | [9] -0.014 | [10] -0.081
